Inconclusive results are not listed. Calls of active or inactive are those of the source. Calls come from the whole dose curve; as a rule, active = well fitted activation curve with a large enough effect; inconclusive = small, poorly fitted or top-dose-only effect, or effect the other way; inactive = flat fitted curve, though single readings scatter.
% is set by controls: 0 for no effect and ±100 for the full control effect.

The nature of this experiment: qHTS Assay for Identification of Small Molecule Agonists for Thrombopoietin (TPO) Signaling Pathway (AID 917). The following applies: TPO signaling pathway reporter cells, agonist qHTS, stimulated with TPO at its EC50; series mostly up to 38.5 µM; activity, positive = activation: at the top concentration. On the procedure:
NIH Molecular Libraries Screening Centers Network [MLSCN]
NIH Chemical Genomics Center [NCGC]
The thrombopoietin (TPO) signaling pathway was assayed in murine Ba/F3 cells stably transfected with the human TPO receptor and a luciferase reporter gene controlled by the Glycoprotein IIb promoter (provided by Axxam). BaF3 cells are an IL-3-dependent pro B cell line that upon TPO stimulation, undergo cell division and induce the megakaryocyte marker, Glycoprotein IIb. The assay was screened at the EC50 of TPO (26 pM) to identify activators of the pathway.
NCGC Assay Protocol Summary:
Cells were maintained at 37 C and 5% CO2in RPMI with 10% fetal bovine serum, 0.5 ng/mL murine IL-3, 100U/ml penicillin and 100 ug/ml streptomycin. Prior to plating, cells were incubated overnight in medium without IL-3. Cells were plated at 250 cells/5uL/well into white solid 1536-well plates, 23 nL of compounds were delivered by a pin tool, and 1 uL of TPO (26 pM final concentration in IL-3 deficient medium) was added. Following 24 hrs of incubation at 37 C and 5% CO2, 4 uL of Steadylite detector mix (PerkinElmer) was added, the plates incubated at room temperature for 10 min and luminescence was measured for 10 s and 2X binning by a ViewLux detector (Perkin Elmer).
(In general: In qHTS, concentration-response curves come from the screen itself.)
As for `N=c1c[n+](N2CCOCC2)[n-]o1`, the “activity, positive = activation” value is -12.7% (inactive).
Turning to `CC(=O)OCC(=O)[C@@]1(O)CC[C@H]2[C@@H]3CCC4=CC(=O)CC[C@]4(C)[C@H]3C(=O)C[C@@]21C`, the “activity, positive = activation” value was -9.45% (inactive).
Consider `CCN(CC)CCNC(=O)c1cc(Cl)c(N)cc1OC`, for which the “activity, positive = activation” value is -0.784% (inactive).
For the compound `CC1=C(CC(=O)O)c2cc(F)ccc2/C1=C\c1ccc(S(C)=O)cc1` (stereo not drawn), the “activity, positive = activation” value is -5.4% (inactive).
With `C=Cc1c(C)c2cc3[nH]c(cc4nc(cc5nc(cc1[nH]2)C(C)=C5CCC(=O)O)C(CCC(=O)O)=C4C)c(C)c3C=C`, the “activity, positive = activation” value was -28.1% (inactive).
For `COc1ccc(Cl)cc1C(=O)NCCc1ccc(S(=O)(=O)NC(=O)NC2CCCCC2)cc1`, the “activity, positive = activation” value was -14% (inactive).
Regarding `Nc1cc(=O)[nH]c(N)n1`, the “activity, positive = activation” value was -7.62% (inactive).
The same measure, in the same setting: the result for `NC1CCN(c2cccc(Cl)n2)CC1` reads -11.7% (inactive); that for `CN(C)CCC=C1c2ccccc2CCc2ccccc21`, -23.1% (inactive).
On to `C#CCN(C)Cc1ccccc1`, for which the “activity, positive = activation” value was 0.243% (inactive).
Still for that read-out and setting: the result for `CC(C)C(=O)c1c(C(C)C)nn2ccccc12` reads 8.79% (inactive).
In the case of `CC(C)NC[C@H](O)c1ccc(O)c(O)c1`, the outcome was inactive.
As to `CN(C)CCCN1c2ccccc2CCc2ccccc21`, the “activity, positive = activation” value was -8.39% (inactive).
Regarding `CC1=C(CC(=O)O)c2cc(F)ccc2/C1=C\c1ccc(S(C)(=O)=O)cc1`, the “activity, positive = activation” value was -17.1% (inactive).
For the compound `CCCn1cnc2c1c(=O)n(CCCCC(C)=O)c(=O)n2C`, the “activity, positive = activation” value is -26.9% (inactive).
On the same count and under the same terms, the result for `NC(N)=NCCC[C@H](N)C(=O)O` reads -23.5% (inactive).
For the compound `C[C@]12CC[C@@H]3c4ccc(O)cc4CC[C@H]3[C@@H]1CCC2=O`, the “activity, positive = activation” value is -15% (inactive).
`CCCCCCCCCCCCCCCC(=O)NCCO`: the “activity, positive = activation” value was -14.9% (inactive).
